# Measurements reported in the supplement of paper PMC3334620.
# In all, about 33,000 sequences were measured (“E-score (-0.5 to 0.5)”: median about -0.041, highest 2% from about 0.37 on). The list comes from a sample in which the highest values are over-represented; it also holds similar and randomly drawn sequences.
# Target: T1, Ecm22 (UniProt Q05958)
# T1 sequence: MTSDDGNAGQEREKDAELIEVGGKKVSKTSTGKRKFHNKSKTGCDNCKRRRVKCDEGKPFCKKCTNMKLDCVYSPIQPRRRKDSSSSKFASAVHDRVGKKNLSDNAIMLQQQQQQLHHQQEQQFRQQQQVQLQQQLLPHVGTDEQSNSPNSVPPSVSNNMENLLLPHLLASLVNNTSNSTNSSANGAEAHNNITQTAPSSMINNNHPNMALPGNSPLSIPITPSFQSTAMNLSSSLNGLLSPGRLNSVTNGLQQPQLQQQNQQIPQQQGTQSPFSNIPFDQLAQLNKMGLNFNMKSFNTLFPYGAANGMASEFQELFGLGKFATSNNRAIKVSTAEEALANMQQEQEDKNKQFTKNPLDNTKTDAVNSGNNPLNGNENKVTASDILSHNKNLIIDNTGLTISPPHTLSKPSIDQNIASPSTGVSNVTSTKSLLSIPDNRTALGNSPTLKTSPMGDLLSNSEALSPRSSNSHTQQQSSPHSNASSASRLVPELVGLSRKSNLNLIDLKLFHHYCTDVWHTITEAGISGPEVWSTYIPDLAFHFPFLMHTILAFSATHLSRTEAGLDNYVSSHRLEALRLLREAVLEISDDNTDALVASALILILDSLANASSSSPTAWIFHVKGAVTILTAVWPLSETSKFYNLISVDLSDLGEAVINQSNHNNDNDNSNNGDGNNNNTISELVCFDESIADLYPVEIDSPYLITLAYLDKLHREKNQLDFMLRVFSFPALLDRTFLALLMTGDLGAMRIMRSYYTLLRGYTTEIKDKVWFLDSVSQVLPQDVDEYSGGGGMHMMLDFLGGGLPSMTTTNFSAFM
# Assay: PBM E-score (8-mer binding enrichment) (E-score (-0.5 to 0.5)); higher = stronger / more preferred TF binding
# Conditions: protein concentration: 200 nM; construct: GST-full length
# Description: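 Universal 'all 10-mer' protein binding microarrays (Agilent AMADID 015681) probed with GST-tagged S. cerevisiae TFs (full-length or DBD) made by in vitro transcription/translation (PURExpress), about 100-200 nM. Bound TF was detected with fluorescent anti-GST. Each ungapped 8-mer (which stands for itself and its reverse complement) is scored by the PBM enrichment score (E-score), a modified Wilcoxon-Mann-Whitney statistic from -0.5 to +0.5, computed with the Universal PBM Analysis Suite. Scale: above 0.35 generally sequence-specific binding.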
row,Sequence,PBM E-score
1,AATGCAGA,-0.0678
2,AGGTTAGA,-0.186
3,CACGATGA,0.19
4,ACGTTATG,0.163
5,AGGTACTG,-0.183
6,GTATCGGA,0.199
7,TAGAGCCA,-0.288
8,GCCCGTCC,-0.279
9,TAGTCAGA,-0.276
10,CCACGAAG,0.0223
11,AGGAGGCG,-0.229
12,ACCGCAGC,-0.0492
13,AGTACGAC,0.443
14,AACGATGC,0.348
15,ACCGACCT,0.0975
16,AACATTCT,-0.0433
17,CGTACCAC,0.446
18,CCTAAACC,-0.00691
19,AGCGTATA,0.366
20,ATACGTGA,0.171
21,ATATACTG,0.0789
22,ATAAACGA,0.484
23,ACCGTATC,0.346
24,CGTATAGA,0.458
25,GCGAGCAA,0.198

row,Sequence,PBM E-score
1,ATCGTGCG,0.228
2,ACTTCGAG,-0.105
3,CACACATC,-0.226
4,TCACGAGA,0.0348
5,ATGATACC,0.146
6,CGTCTAAC,-0.0542
7,GATCGGGA,0.0412
8,ATTACGTG,-0.0556
9,TGAGGTAA,-0.264
10,CACGACGG,0.167
11,CTTTCGGA,0.0148
12,TCGAACCA,-0.029
13,AAACGGCA,0.294
14,ATCACAAG,-0.0512
15,ACGAGTTC,0.319
16,ATGGTACC,-0.225
17,TCCGAGCA,0.236
18,ACGAGGAG,0.349
19,CGCTACGA,0.456
20,AAAGATGT,-0.0546
21,CACGATTC,0.244
22,ACTGGCCA,-0.206
23,CTCGGTTC,0.265
24,CAGCTGCA,-0.385
25,ACGTACCG,0.301

row,Sequence,PBM E-score
1,ATGGTTAG,-0.0935
2,AATGTACG,0.331
3,GCCACTCA,-0.196
4,CGGTATAG,0.0179
5,ACTTCCAA,-0.156
6,ATCGTTGG,-0.0634
7,CGTATCAA,0.386
8,AGGGACAC,-0.0536
9,AGATACGA,0.47
10,AATACCGT,0.197
11,GGACGTAC,0.126
12,ACAACGAC,0.295
13,CCCGTTGC,0.111
14,ACGACGGG,0.393
15,CTCACGAC,-0.0734
16,ACCGAAAG,0.0863
17,ATTTACGC,0.0401
18,ACTAAACA,-0.273
19,CCATTAGC,-0.0326
20,CACGAGGG,0.189
21,AATGTCCG,0.127
22,CGCGAGAG,0.233
23,AGGAAGGG,-0.211
24,GGCTACAA,0.042
25,AGCTACGC,0.141

row,Sequence,PBM E-score
1,CACCACAG,-0.132
2,AGGAGTAT,-0.109
3,GAATCGTA,0.38
4,GGGAACCA,-0.215
5,ATGTCGTG,0.0288
6,CTCGCTTA,0.41
7,CGTTTCGA,0.202
8,GGTATACA,-0.21
9,CCGTATAG,0.465
10,ACTCGCAG,0.0817
11,GGATCCCC,-0.0315
12,CGGACGTA,0.205
13,TCGATCAA,0.0228
14,GCCCGCAC,-0.0245
15,TCGTACAA,0.49
16,CGACTGAA,0.163
17,ATTGTACC,0.00485
18,CGGCACTA,-0.0606
19,AGTCTTTG,-0.0796
20,TCTCTTCA,-0.0952
21,GTAGCAGA,0.0392
22,AACGATAC,0.389
23,CGTAGCGA,0.382
24,TGTGTCAA,-0.0896
25,GCCTGGCA,-0.318

row,Sequence,PBM E-score
1,CACTGCTG,-0.147
2,GGACGGAA,-0.0866
3,CGTAAAGA,0.389
4,ATTCGTTC,0.432
5,ATACGGTC,0.383
6,AACGAATA,0.371
7,AAGGGCTG,-0.377
8,AGAACCCG,-0.0503
9,AGCTCGTC,0.0121
10,AACTGCAT,-0.00243
11,CCACTCCG,0.019
12,GCGAGGCC,0.251
13,ACGATCTA,0.22
14,CCTTGAAA,-0.0768
15,ATCAGGTC,0.113
16,CAATTGAC,-0.0565
17,AATCTCGT,0.386
18,CATCGTGC,0.164
19,TCACGACA,0.00255
20,GTTACACA,-0.0371
21,ATCACTAA,-0.0903
22,AGAGGCGA,-0.00468
23,GCTCGTGA,0.171
24,CGTTTAAA,0.453
25,GCTGCTAC,0.124

row,Sequence,PBM E-score
1,ACGAGAAG,0.313
2,TACGTATA,0.401
3,GAAGAGAC,0.0183
4,AGACCAGC,-0.283
5,CCATCTCG,0.105
6,AGTACGCA,-0.0459
7,GGAAACGA,0.426
8,AACCCGAG,0.267
9,ACAAGCCG,-0.0164
10,AGGGAACA,-0.166
11,GTCGTTCA,0.448
12,CTGCGGGA,-0.163
13,CTCGTAGA,0.376
14,CGCGGTAA,0.191
15,CAAAAGTA,-0.0653
16,GAAAACGA,0.306
17,CTACGGAA,0.0649
18,CATACGAA,0.451
19,CGAAACGA,0.424
20,ACGAAAGG,0.33
21,AACGATAG,0.345
22,CCGAGGCC,0.117
23,CCCGAGCG,0.173
24,AAGCCGAA,-0.0177
25,TAACCGTA,0.375

row,Sequence,PBM E-score
1,GCGAGGTA,0.285
2,AAATCTCT,-0.0179
3,GGGTCCTA,-0.218
4,ATCGCATA,0.289
5,GCCTCGCA,0.205
6,AGTTCCGC,0.09
7,TCGAGGAA,0.101
8,ATCGTTTC,0.365
9,CTTTCCGC,-0.0543
10,CATTCGTA,0.407
11,AAGCGGTA,0.145
12,CGTTTACA,0.405
13,CACGACGC,0.119
14,CATCGTGA,0.108
15,CGATATGC,0.188
16,ATCGTAGG,0.144
17,AGTTAAGC,0.0271
18,CAATACGC,-0.0345
19,CCATGAGA,-0.118
20,AGGACGGG,-0.147
21,GATACTTA,-0.131
22,GACACCCA,-0.171
23,AGTTCCCA,0.0586
24,ACTCCGTG,-0.233
25,GTTAACTA,0.106

row,Sequence,PBM E-score
1,CTACGGGA,0.146
2,CTAGAACA,-0.0457
3,CCGACGGA,0.0916
4,GCACGAGC,0.0624
5,GACGTAAA,0.154
6,AACGTATA,0.411
7,CCGAGTAG,0.0401
8,CCACTTCC,0.0365
9,ATCAACCA,-0.154
10,AATACCGG,-0.042
11,CCCCTCTA,-0.112
12,CGTTCATA,0.386
13,GTTAACGA,0.408
14,ACGAACAC,0.318
15,GACAGAGA,0.0187
16,CACGATGC,0.136
17,AGACCACG,-0.221
18,ATACGTAC,0.342
19,GGCGGCAC,0.0476
20,CCGAGCCA,0.138
21,ATCGTTCC,0.478
22,AAGACGGG,-0.114
23,ACGACGTG,0.372
24,ACGAACCC,0.28
25,ACACGAAG,0.249

row,Sequence,PBM E-score
1,AGGAGCTG,-0.288
2,TACTCACA,-0.0537
3,GGAACGGA,0.435
4,CCCGTACC,0.446
5,CGTAAACA,0.385
6,CGCCGTAC,0.408
7,CGGCGTAG,-0.00106
8,AGGGTACA,-0.0565
9,GACTCGCA,0.151
10,GCTTCGGA,0.121
11,AACGATTG,0.384
12,CACGATAA,0.00212
13,ACAACCGA,0.26
14,GTCGTACA,0.484
15,ATAAACTA,0.0319
16,TAAACGAA,0.488
17,CTCCTTCC,-0.152
18,ACATACGC,0.221
19,ATTACGAA,0.349
